Among the test systems are NCI-H23 lung; NCI-H226 lung; NCI-H322M lung; HOP-62 NSCLC; NCI-H460 lung; HOP-92 NSCLC; NCI-H522 lung; A549/ATCC NSCLC; 786-0 renal; COLO 205 colon; DU-145 prostate; K-562 leukemia; MALME-3M melanoma; MDA-MB-231 breast; RXF 393 renal; SF-268 CNS; SF-295 CNS; SF-539 CNS; UACC-257 melanoma; M14 melanoma.
Common to all, as to experiment: NCI-60 one-dose screen, 48 h (100 = growth as untreated, 0 = no growth, -100 = all killed)
Common to all, as to conditions: 10 µM unless noted

About 83,000 compounds went through this panel and 20% of them were active in at least one assay; those are over-represented in the sample as a whole.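 A percent growth of 40 corresponds to 60% growth inhibition; 0 means no net growth; -100 means all cells died. Active threshold: below 10.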 Values without a mark were called inactive. Activity calls are given as the source filed them.

`CC(=O)Nc1nc2c(s1)CC[C@@]1(C)C2=CC[C@H]2[C@@H]3CC[C@H](O)[C@@]3(C)CC[C@@H]21`: the growth in the assay with NCI-H23 lung was 73.3%; in the assay on NCI-H226 lung, 89.9%; with NCI-H322M lung, 79.8%; in the assay on HOP-62 NSCLC, 67.1%; with NCI-H460 lung, 27.3%; in the assay on HOP-92 NSCLC it was 84.7%. Also, the growth was 51.6% with NCI-H522 lung; 56% in the assay with A549/ATCC NSCLC; 35.7% in the assay with 786-0 renal; 72.2% in the assay on COLO 205 colon; 81.7% with DU-145 prostate; 17.5% in the assay on K-562 leukemia. Moreover, the growth with MALME-3M melanoma is 56.9%; in the assay on MDA-MB-231 breast, 81.5%; in the assay on RXF 393 renal, 23.5%; in the assay on SF-268 CNS, 73.4%; in the assay with SF-295 CNS, 36.4%; in the assay with SF-539 CNS, 8.5% (active). The values for the growth with UACC-257 melanoma and with M14 melanoma were 82% and 36%, respectively.

In the case of `CC(=O)OC1C(OC/C2=C/C3[C@@H](C(C)C)CC=C(C)[C@@H]3CC(OC(=O)/C=C/c3cn(C)cn3)[C@]3(C)C=C[C@@]2(O)O3)OCC(O)C1O` (stereo not given in full), the growth in the assay on NCI-H23 lung is 18.2%; in the assay with NCI-H226 lung, 63.5%; in the assay on NCI-H322M lung it was 17.4%; with HOP-62 NSCLC, 8.78% (active); with NCI-H460 lung it was 9.03% (active); in the assay with HOP-92 NSCLC, 35.3%. Besides, the growth in the assay with NCI-H522 lung is 0.4% (active); in the assay with A549/ATCC NSCLC it was 27.9%; in the assay with 786-0 renal it was 15.9%; in the assay on COLO 205 colon it was -24.9% (active); with DU-145 prostate it was -10.2% (active); in the assay with K-562 leukemia, 15.7%. The growth was 48.4% in the assay on MALME-3M melanoma; 41.8% in the assay with MDA-MB-231 breast; -20.6% (active) in the assay on RXF 393 renal; 45.1% in the assay with SF-268 CNS; -3.4% (active) in the assay on SF-295 CNS; 11.9% in the assay with SF-539 CNS. In addition, the growth in the assay with UACC-257 melanoma was 60.7%; with M14 melanoma it was -35.7% (active).

`CCCCCCCCCCCCCCCCCC1OC[C@H](COC(=O)O[C@@H](C(=O)O[C@H]2C[C@@]3(O)[C@@H](OC(=O)c4ccccc4)[C@@H]4[C@]5(OC(C)=O)CO[C@@H]5C[C@H](O)[C@@]4(C)C(=O)[C@H](OC(C)=O)C(=C2C)C3(C)C)[C@@H](NC(=O)c2ccccc2)c2ccccc2)O1` (stereo not given in full): the growth in the assay on NCI-H23 lung is 42.7%; in the assay with NCI-H226 lung it was 94.3%; in the assay on NCI-H322M lung, 47.4%; in the assay on HOP-62 NSCLC, 66.3%; in the assay with NCI-H460 lung, 20.9%; with HOP-92 NSCLC it was 75%. The growth was 60.2% in the assay with NCI-H522 lung; 43.9% in the assay on A549/ATCC NSCLC; 91.2% in the assay on 786-0 renal; 13.3% in the assay with COLO 205 colon; 45.7% in the assay on DU-145 prostate; 37.5% in the assay on K-562 leukemia. The growth in the assay with MALME-3M melanoma was 58.9%; in the assay on MDA-MB-231 breast it was 47.2%; in the assay on RXF 393 renal, 65.2%; in the assay with SF-268 CNS, 73.3%; in the assay on SF-295 CNS, 53%; in the assay with SF-539 CNS, 43.3%. The growth with UACC-257 melanoma is 72.2%; in the assay with M14 melanoma, 29.6%.

On to `CN(C)C1C(=O)C(C(N)=O)=C(O)C2(O)C(=O)C3=C(O)c4c(O)cccc4C(C)(O)C3CC12.[Cl][Sb]([Cl])[Cl]` (stereo not given), for which the growth was 46.1% in the assay with NCI-H23 lung; 86.6% with NCI-H226 lung; 46.3% in the assay on NCI-H322M lung; 45.8% with HOP-62 NSCLC; 4.47% (active) in the assay on NCI-H460 lung; -5.57% (active) in the assay on HOP-92 NSCLC. Moreover, the growth in the assay on NCI-H522 lung is 4.59% (active); in the assay on A549/ATCC NSCLC, 26.1%; in the assay on 786-0 renal it was 26.6%; in the assay with COLO 205 colon, 96.5%; with DU-145 prostate it was 60%; with K-562 leukemia it was 22.9%. Moreover, the growth was -21.2% (active) with MALME-3M melanoma; 79.1% in the assay with MDA-MB-231 breast; 59.2% in the assay on RXF 393 renal; 29.7% in the assay with SF-268 CNS; -3.24% (active) with SF-295 CNS; 20.9% with SF-539 CNS. For the same compound, the growth with UACC-257 melanoma was 30.1%; in the assay with M14 melanoma, 37%.

As to `COC(=O)[C@@]1(C)CC[C@]2(C)CC[C@]3(C)C4=CC(=O)c5c(cc(O)c(O)c5C)[C@]4(C)CC[C@@]3(C)[C@@H]2C1`, the growth with NCI-H23 lung is 46.9%; with NCI-H226 lung, 51.1%; in the assay with NCI-H322M lung, 70.6%; in the assay with HOP-62 NSCLC, 71.7%; with NCI-H460 lung, 31.8%; in the assay on HOP-92 NSCLC, 49.2%. Also, the growth is 38.5% with NCI-H522 lung; 38.6% in the assay with A549/ATCC NSCLC; 78.6% in the assay on 786-0 renal; 71.5% in the assay with COLO 205 colon; 67.1% with DU-145 prostate; 49% in the assay with K-562 leukemia. In addition, the growth in the assay with MALME-3M melanoma is 106%; in the assay on MDA-MB-231 breast, 61.4%; in the assay with RXF 393 renal, 85%; in the assay on SF-268 CNS, 61.7%; in the assay on SF-295 CNS, 49.8%; in the assay on SF-539 CNS, 78%. In addition, the growth with UACC-257 melanoma is 41.9%; in the assay on M14 melanoma it was 66.4%.

Consider `O=[N+]([O-])c1c(Br)sc(Br)c1[N+](=O)[O-]`, for which the growth in the assay on NCI-H23 lung was 37.3%; in the assay with NCI-H226 lung, 87.8%; in the assay with NCI-H322M lung, 84.9%; with HOP-62 NSCLC, 75.2%; in the assay on NCI-H460 lung it was 75.1%; in the assay with HOP-92 NSCLC, 43%. Also, the growth in the assay on NCI-H522 lung was -72.9% (active); with A549/ATCC NSCLC it was 77.3%; with 786-0 renal, -36% (active); with COLO 205 colon it was -77.7% (active); in the assay on DU-145 prostate, 46.9%; in the assay with K-562 leukemia it was 3.25% (active). The growth is -41.5% (active) in the assay with MALME-3M melanoma; 14.2% in the assay on MDA-MB-231 breast; -75.5% (active) with RXF 393 renal; 85.7% in the assay with SF-268 CNS; 99% in the assay with SF-295 CNS; -12.3% (active) with SF-539 CNS. For the same compound, the growth in the assay on UACC-257 melanoma is -0.992% (active); in the assay with M14 melanoma, -18.9% (active).

Turning to `CC12CCC(O)CC1=CCC1C2CCC2(C)C(O)CCC12` (stereo not given), the growth in the assay with NCI-H23 lung was 111%; in the assay on NCI-H226 lung, 90%; in the assay on NCI-H322M lung it was 101%; in the assay with HOP-62 NSCLC, 103%; in the assay with NCI-H460 lung it was 101%; in the assay on HOP-92 NSCLC it was 85.4%. For the same compound, the growth is 94.8% in the assay with NCI-H522 lung; 109% in the assay with A549/ATCC NSCLC; 103% in the assay on 786-0 renal; 106% with COLO 205 colon; 105% in the assay with DU-145 prostate; 115% in the assay with K-562 leukemia. Besides, the growth in the assay on MALME-3M melanoma is 102%; in the assay on MDA-MB-231 breast it was 105%; with RXF 393 renal, 101%; in the assay on SF-268 CNS, 102%; with SF-295 CNS, 96.2%; in the assay with SF-539 CNS, 98.9%. Moreover, the growth was 110% with UACC-257 melanoma and 106% in the assay on M14 melanoma.

With `CNC(=O)Oc1ccc(C(C)(C)C)cc1OC(=O)NC`, the growth in the assay with NCI-H23 lung was 100%; in the assay on NCI-H226 lung, 93.6%; in the assay on NCI-H322M lung it was 112%; in the assay with HOP-62 NSCLC, 88.7%; in the assay with NCI-H460 lung, 102%; with HOP-92 NSCLC it was 95.2%. The growth in the assay on NCI-H522 lung is 84.8%; in the assay on A549/ATCC NSCLC, 90.5%; in the assay with 786-0 renal, 89.4%; with COLO 205 colon, 87%; with DU-145 prostate, 105%; with K-562 leukemia, 97.6%. Besides, the growth was 104% in the assay with MALME-3M melanoma; 105% with MDA-MB-231 breast; 108% in the assay with RXF 393 renal; 105% in the assay on SF-268 CNS; 98.6% in the assay with SF-295 CNS; 103% in the assay with SF-539 CNS. In addition, the growth in the assay on UACC-257 melanoma was 92%; with M14 melanoma it was 93.3%.

These data come from PubChem BioAssay (NCI).
